Measured values: PubChem BioAssay AID926 (National Center for Advancing Translational Sciences (NCATS), 2007)
“And” between values parts separate entries of the source, which are not always exact repeats. Equal values may be shown once. The whole screen tested about 73,000 compounds, of which about 350 (0.48%) were called active. Another 17% or so got no clear call; they are omitted. Calls come from the whole dose curve; as a rule, active = well fitted activation curve with a large enough effect in the main read-out, with a control signal flat (not every such curve was filed as active); inconclusive = small, poorly fitted or top-dose-only effect, or a change in a side signal; inactive = no such curve, though single readings can be large or run the other way; reference of the percent scale not stated here. Only a selection was taken, and actives are over-represented in it overall.

How the values were obtained:
[1] = qHTS Assay for Agonists of the Thyroid Stimulating Hormone Receptor; settings: HEK293-CNG-TSHR cells, membrane potential dye, cAMP; measured here: parental cells max response
Text: (§1) NIH Chemical Genomics Center [NCGC]
(§2) NIH Molecular Libraries Screening Centers Network [MLSCN]
(§3) PI Name: Dr. Marvin Gershengorn, NIH
(§4) Thyroid Stimulating Hormone Receptor
(§5) TSH is an alpha/beta heterodimeric glycoprotein hormone secreted from the anterior pituitary gland which belongs to the glycoprotein hormone family. The actions of TSH are mediated by a seven-transmembrane receptor, which upon TSH binding couples preferentially to the G-alpha (s) protein (Gs), resulting in activation of adenylate cyclase and increase in cyclic adenosine 3', 5' monophosphate (cAMP). The TSH receptor (THSR) is mainly expressed in thyroid follicular cells and regulates their growth and function. Recombinant TSH is used to activate TSHR in patients with thyroid cancer receiving thyroid hormone suppression therapy and to screen for residual tumor after surgery, but it is expensive and must be administered intramuscularly. An orally active small molecule TSHR agonist would serve as an invaluable research tool for studying TSHR pharmacology and physiology, and would have multiple advantages in therapeutic settings. However, no selective small molecule agonist of the TSH receptor exists, and no small molecule screen for TSHR agonists has ever been reported.
(§6) This cell based assay utilized a cyclic nucleotide gated ion channel (CNG) as a biosensor for cAMP induction by potential TSHR agonists.
(§7) HEK 293 cells stably expressing the TSHR as well as a modified CNG were purchased from BD biosciences. Stimulation of cAMP production causes the CNG to open and subsequent membrane depolarization to occur. A fluorescent membrane potential dye (BD biosciences) was utilized to detect cAMP stimulation in TSHR cells.
(§8) The cells were maintained in DMEM medium (Invitrogen) containing 10 % FBS (Hyclone), 100 units/ml Penicillin, 100 ug/ml Streptomycin (Invitrogen), and 250 ug/ml Geneticin (Invitrogen) and 1 ug/ml Puromycin (Invitrogen) at 37C in 5% CO2. HEK 293 cells expressing CNG but without TSHR (parental cells) were used in concert to control for compounds signaling through endogenous receptors and targets of HEK 293 cells.
(§9) NCGC Assay Protocol Summary:
(§10) High Throughput Screening. Freshly passaged cells (TSHR or parental) were dispensed into 1536-well assay plates at 4 ul/well in DMEM containing phenol red (Invitrogen), 10% FCS (Hyclone), and 100 units/ml Penicillin, 100 ug/ml Streptomycin (Invitrogen) and incubated at 37 C with 5% CO2 for 20 to 36 hrs before the robotic screening. The screen was initiated by addition of 4 ul/well membrane potential dye containing 100 uM RO 20-1724 (Sigma Aldrich), followed by 60 min incubation at room temperature to allow for dye equilibration across the cell membrane. 23 nl/well compound or control was then added to the assay plates, which were incubated for additional 30 min before reading a Envision fluorescence plate reader (Perkin Elmer) in bottom-read mode for fluorescence intensity (emission at 590 nm).
(§11) Keywords: Thyroid-stimulating hormone TSH, TSHR, TSHR agonist, quantitative high throughput screening, qHTS, HTS, probe identification, CNG, cAMP, cyclic nucleotide gated ion channel PubChem

[2] = molecular target: Thyrotropin receptor (Homo sapiens) (UniProt P16473); experiment: as above; settings: HEK293-CNG-TSHR cells (CNG channel as cAMP sensor), membrane potential dye, cAMP; series mostly up to 57.1 µM
Text: as §1, §2, §3, §4, §5, §6, §7, §8, §9, §10, §11
Potency is the fitted concentration of half-maximal effect.

Chain of Thyrotropin receptor (Homo sapiens) (P16473 whole entry, looked up): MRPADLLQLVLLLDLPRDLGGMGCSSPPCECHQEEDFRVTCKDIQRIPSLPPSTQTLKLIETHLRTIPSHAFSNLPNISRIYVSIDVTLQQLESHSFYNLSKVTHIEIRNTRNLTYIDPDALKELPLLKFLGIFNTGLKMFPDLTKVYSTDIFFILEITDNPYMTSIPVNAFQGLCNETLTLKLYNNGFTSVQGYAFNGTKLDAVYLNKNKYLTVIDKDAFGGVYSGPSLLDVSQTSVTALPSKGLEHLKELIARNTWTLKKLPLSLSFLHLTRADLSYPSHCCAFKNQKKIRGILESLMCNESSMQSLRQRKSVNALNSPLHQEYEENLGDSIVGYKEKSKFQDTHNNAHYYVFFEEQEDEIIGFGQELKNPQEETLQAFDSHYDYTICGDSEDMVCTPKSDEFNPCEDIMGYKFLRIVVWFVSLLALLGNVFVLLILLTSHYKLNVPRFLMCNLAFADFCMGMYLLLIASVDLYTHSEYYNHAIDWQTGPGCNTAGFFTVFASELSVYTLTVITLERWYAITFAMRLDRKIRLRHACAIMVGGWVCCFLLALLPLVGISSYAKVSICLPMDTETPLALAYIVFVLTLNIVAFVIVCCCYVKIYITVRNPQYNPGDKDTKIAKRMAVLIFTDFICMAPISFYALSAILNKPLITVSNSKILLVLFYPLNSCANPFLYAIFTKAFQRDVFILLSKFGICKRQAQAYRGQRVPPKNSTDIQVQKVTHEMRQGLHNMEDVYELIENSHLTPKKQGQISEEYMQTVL

| Compound | activation [1] | Potency [2] | activation [2] |
| --- | --- | --- | --- |
| COc1ccc(C2SCCN2S(=O)(=O)c2ccccc2)cc1OC (stereo not drawn) | 15.1% | 31.6 µM (active) | – |
| Cc1cccc(NC(=O)CSC(N)=O)c1C | -24.7% | inactive | – |
| O=C(CN(Cc1ccccc1)C(=O)c1ccc2c(c1)OCCO2)NCc1ccc2c(c1)OCO2 | 12.9% | 7.94 µM (active) | – |
| c1ccc2c(Nc3ccncc3)nc(-c3ccc4c(c3)OCO4)nc2c1 | -4.18% | inactive | – |
| O=C(CCCn1c(=O)oc2ccccc21)Nc1cccnc1 | -4.73% | inactive | – |
| COc1ccc(OC)c(Nc2nc(-c3ccc(O)c(O)c3)cs2)c1 | -4.42% | inactive | – |
| CC(=O)N1[C@H](C)C=C[C@]1(Cc1ccccc1)C(=O)NCc1ccccn1 | 7.85% | inactive | – |
| COC(=O)C1(Cc2ccccc2)C=C2C(=C(C)C(=O)C2C)CN1 (stereo not drawn) | 7.11% | inactive | – |
| CCOC(=O)c1cccc(NC(=O)C2CCCN(S(=O)(=O)c3cnc[nH]3)C2)c1 (stereo not drawn) | 5.88% | inactive | – |
| BrC1C(Br)C(Br)C(Br)C(Br)C1Br (stereo not drawn) | 2.31% | inactive | – |
| CCC(Sc1nncn1C)C(=O)Nc1nnc(-c2ccc(Cl)cc2)s1 (stereo not drawn) | -6.53% | inactive | – |
| C=CCn1cnc2scc(-c3ccccc3)c2c1=O | -2.42% | inactive | – |
| CCCCCCn1c(SCC(=O)c2ccccc2)nc2c1c(=O)[nH]c(=O)n2C | -2.08% | – | 3.88% [at 11.4 µM] (inactive) |
| O=C1OCCC=C1[C@@H](O)CCc1ccccc1 | -4.2% | – | 5.01% [at 11.4 µM] (inactive) |
| CCCC(Cl)CCCC(Cl)CCC(Cl)CCC(Cl)CCC(Cl)CCCC(Cl)CCC (stereo not drawn) | 3.46% | inactive | – |
| Cn1c(=O)[nH]c(=O)c2c1nc(NCCCn1ccnc1)n2Cc1cccc(Br)c1 | 20.4% | 20 µM (active) | – |
| C[C@H]1CC[C@H](C(=O)O)N[C@@H]1c1ccc(C#Cc2ccccc2)cc1 | 0.689% | – | 0.128% [at 11.4 µM] (inactive) |
| CC(=O)OCC1OC(C#Cc2ccccc2Cl)C=CC1OC(C)=O (stereo not drawn) | -0.512% | – | 0.546% [at 11.4 µM] (inactive) |
| CCCS(=O)(=O)N1CCCC(C(=O)NCc2ccco2)C1 (stereo not drawn) | 10.5% | inactive | – |
| COc1ccc(/C=C/NC(=O)c2ccc(OC)cc2)cc1 | -3.02% | – | -7.55% [at 11.4 µM] (inactive) |

| Compound | activation [1] | Potency [2] | activation [2] |
| --- | --- | --- | --- |
| COc1ccc2oc(=O)c(C(=O)N3CCCc4ccccc43)cc2c1 | -9.12% | inactive | – |
| CCc1c(C)sc(NC(=O)OC)c1C(=O)N1CCOCC1 | -1.6% | inactive | – |
| O=C(O)[C@@H](O)Cc1ccccn1 | 4.67% | – | -3.52% [at 11.4 µM] (inactive) |
| O=C(CC1(O)C(=O)N(CN2CCOCC2)c2ccccc21)c1ccccc1 (stereo not drawn) | 1.28% | inactive | – |
| CCOC(=O)CSc1nnc(-c2ccncc2)o1 | -3.39% | inactive | – |
| CO[C@H]1COC(=O)[C@@H](C)NC(=O)C/C=C\[C@@H](C)[C@H](OC)COC(=O)C/C=C\[C@@H]1C | 2.45% | – | -73.4% [at 11.4 µM] (inactive) |
| COC(=O)C1=C(C)N(Cc2ccccc2)C2=C3C(=O)N(c4ccccc4)C(=O)C3[C@@](O)(C(=O)OC)C(=O)N2C1c1ccccc1 (stereo partly drawn) | 9.18% and 2.67% | – | -0.785% [at 11.4 µM] (inactive) and 7.43% [at 11.4 µM] (inactive) |
| CC1CN(c2cc(=O)n(Cc3ccc(F)cc3)c(=O)[nH]2)CC(C)O1 (stereo not drawn) | 3.44% | inactive | – |
| CCn1cc(NC(=O)Nc2ccc(OC)c(OC)c2)c(C(N)=O)n1 | 0.163% | inactive | – |
| Cc1cc(N=CC2=C(O)CCCC2=O)no1 | 5.56% | inactive | – |
| CCOc1cc(/C=N/O)cc(Br)c1OC | 15% | – | 4.51% [at 11.4 µM] (inactive) |
| CCNCCCNCCCNCCCNCC | -2.31% | inactive | – |
| O=C1OC(NC(=O)c2ccccc2)C(N2CCOCC2)=C1Cl (stereo not drawn) | 4.11% | inactive | – |
| O=C(CN1C(=O)NC2(CCCCC2)C1=O)NCCC1=CCCCC1 | 3.28% | 12.6 µM (active) | – |
| CCOC(=O)c1cnc(-n2nc(C)cc2C)nc1Nc1cccc(C(C)=O)c1 | 16.9% | inactive | – |
| Cc1c(S(=O)(=O)O)ccc(N=Nc2c(O)c(C(=O)O)cc3ccccc23)c1Cl | -23.8% | – | -9.34% [at 11.4 µM] (inactive) |
| C1CCC2OC2C1 (stereo not drawn) | 21.9% | inactive | – |
| CO[C@H]1COC(=O)CCC[C@@H](C)[C@H](OC)COC(=O)[C@@H](C)NC(=O)C/C=C\[C@@H]1C | 4.76% | – | 0.571% [at 11.4 µM] (inactive) |
| C#CCC(C(=O)OC)(C(=O)OC)C(C[N+](=O)[O-])c1ccccc1 (stereo not drawn) | -0.955% | – | 7.7% [at 11.4 µM] (inactive) |
